In PMC4552634, “A New Set of Chemical Starting Points with Plasmodium falciparum Transmission-Blocking Potential for Antimalarial Drug Discovery” (PLoS ONE, 2015):
Out of some 13,000 compounds screened, about 3,200 (25%) showed an effect of 50% or more. The list shows a part of the results.

Each molecule was assayed on P. falciparum stage V gametocytes. Details: 48 h, 5 µM; inhibitor.
Set-up: BacTiter-Glo ATP luminescence viability of purified stage V gametocytes in 384-well plates, per cent inhibition versus DMSO

Row | Structure (SMILES) | % Inhibition
1 | CC(=O)Nc1ccc(CN2CCCN(c3cc(NC(=O)c4cccc(C)c4)ccn3)CC2)cc1 [TCMDC-134980] | 8.133%
2 | O=C(O)c1cccc2c(-c3ccncc3)cccc12 [TCMDC-139219] | 9.999%
3 | CC(C)CN1C(=O)c2ccc(C(=O)Nc3nccs3)cc2C1=O [TCMDC-125773] | -2.752%
4 | Cc1cc(=O)[nH]c(NC#N)n1 [TCMDC-123468] | 11.83%
5 | COc1cccc(NC(=O)Cn2c(C)c(C(=O)C(F)(F)F)c3ccccc32)c1 [TCMDC-123800] | 60.17%
6 | Cc1nc(Nc2ccc(F)cc2)nc(N2CCc3ccccc3[C@@H]2C)c1C [TCMDC-141073] | -42.65%
7 | COc1cc(C(=O)Nc2cccc(-c3cn4ccc(C)cc4n3)c2)cc(OC)c1OC [TCMDC-125384] | 26.29%
8 | CC(=O)Nc1cccc(/C=C/C(=O)N2CCC(N3CCCCC3)CC2)c1 [TCMDC-141128] | 9.67%
9 | CCN1CCC(NCc2ccc(-c3ccc(Cl)cc3)cc2)CC1 [TCMDC-141354] | 41.97%
10 | O=C(Nc1ccc(-c2cccc(-c3nc4ccc(C(F)(F)F)cc4[nH]3)c2)cc1)c1csnn1 [TCMDC-136903] | -25.31%
11 | COc1ccc2nc(Nc3nc4ccncc4[nH]3)sc2c1 [TCMDC-131950] | 20.19%
12 | CNC(=O)c1cnc(Nc2ccc(N3CCOCC3)cc2)nc1Nc1cccc(OC)c1 [TCMDC-141386] | -63.88%
13 | Cc1c(C)c2c(c(C)c1O)CC[C@](C)(C(=O)N1CCC(CCN3CCC(c4c[nH]c5ccccc45)CC3)CC1)O2 [TCMDC-139891] | 102.8%
14 | O=C(Nc1cccc(Cl)c1)c1cnc(N2CCN(c3ccncc3)CC2)c(Cl)c1 [TCMDC-134600] | 12.94%
15 | O=C(O)c1ccc2c(c1)N(C(=O)CNCc1ccc(F)cc1)CC(=O)N2CCCc1ccccc1 [TCMDC-140379] | -9.998%
16 | COc1ccc2c(-c3ccccc3)noc2c1 [TCMDC-123782] | 15.72%
17 | CCCc1cc(C(C)=O)ccc1OCCCON1C(N)=NC(N)=NC1(C)C [TCMDC-131336] | -2.455%
18 | FC(F)(F)c1ccc2[nH]c(-c3ccc(-c4ccc(CN5CCN(c6ccncc6)CC5)cc4)s3)nc2c1.O=C(O)C(F)(F)F [TCMDC-132920] | -8.718%
19 | COc1cc2nc(Nc3ccc(C)cc3)nc(Nc3ccc(C)cc3)c2cc1OC.Cl [TCMDC-138540] | 91.22%
20 | Fc1cccc(Nc2nc(NCc3ccc(Cl)c(Cl)c3)nc(Nc3cccc(F)c3)n2)c1 [TCMDC-135139] | 55.91%
21 | CNC(=O)C1Cc2c([nH]c3c(C)cccc23)C2(N1)C(=O)Nc1ccc(OC(F)(F)F)cc12 (stereo not drawn) [TCMDC-140663] | 46.7%

Row | Structure (SMILES) | % Inhibition
22 | CCNc1cc(C(=O)N[C@@H](Cc2ccccc2)[C@H](O)CNC2(Cc3cccc(Cl)c3)CCC2)cc(N2CCCCS2(=O)=O)c1 [TCMDC-135383] | 17.64%
23 | Cc1cccc2nc(-c3cccc(-c4cccc(CNCc5ccc(S(C)(=O)=O)cc5)c4)c3)[nH]c12.O=C(O)C(F)(F)F [TCMDC-132896] | -8.61%
24 | O=C(/C=C/c1ccc(Cl)c(Cl)c1)NCCCCCN1CCC(NC(=O)Nc2ccc(C(F)(F)F)cc2)C1 (stereo not drawn) [TCMDC-139527] | -24.61%
25 | N#Cc1cncc(-c2nc3c(N4CCC(Cc5ccccc5)CC4)cccc3n2CCNCc2ccccc2)c1 [TCMDC-133546] | 51.69%
26 | O=C(Nc1cccc(CN2CCCN(Cc3ccc(F)cc3)CC2)c1)c1cc2ccccc2s1 [TCMDC-141876] | 71.77%
27 | FC(F)(F)c1ccc2nc(-c3cccc(-c4cccc(CNCCc5ccncc5)c4)c3)[nH]c2c1 [TCMDC-132847] | 78.26%
28 | COc1c(I)cc(Cc2cnc(N)nc2N)cc1I [TCMDC-138050] | -8.492%
29 | Cc1cc(NC(=O)Nc2cccc(Cl)c2Cl)c2ccccc2n1 [TCMDC-138971] | 10.53%
30 | CCc1c(CCNCCCCCNCCc2ccc(OC)c(OC)c2CC)ccc(OC)c1OC [TCMDC-132064] | 110.1%
31 | CN(C)CCOc1ccc2c(c1)OC(C)(C)C=C2c1cccc2ccccc12 [TCMDC-131402] | -10.44%
32 | Cc1cc(N[C@@H](Cc2ccccc2)C(=O)Nc2ccccc2)nc(NCCc2ccc(F)cc2)n1 [TCMDC-134790] | 26.02%
33 | O=C(Nc1nc(-c2cc(F)ccc2F)cs1)c1cncc(Br)c1 [TCMDC-123613] | -58.06%
34 | Cc1ccc(O)c(-c2cc(C(=O)Nc3ccc(S(=O)(=O)N4CCCCC4)cc3)[nH]n2)c1 [TCMDC-124309] | -24.12%
35 | Oc1c(CN2CCCC(C(F)(F)F)C2)cc(Cl)c2ccccc12 (stereo not drawn) [TCMDC-124857] | 96.48%
36 | Cc1nc2nc(N)nc(N)c2c(C)c1Cc1ccccc1I [TCMDC-137243] | -2.242%
37 | CCCC(CC)n1ccc2c3c(N)nc(N)nc3ccc21 (stereo not drawn) [TCMDC-137948] | 17.27%
38 | CCN(CCO)Cc1ccc(-c2ccc(NS(=O)(=O)c3cccc4cccnc34)cc2)cc1 [TCMDC-136477] | -29.46%
39 | N#Cc1cccc(Nc2nccc(NCC(O)c3cccc(C(F)(F)F)c3)n2)c1 (stereo not drawn) [TCMDC-136580] | -40.58%
40 | Brc1ccsc1-c1nc(NCCC(c2ccccc2)c2ccccc2)no1 [TCMDC-134185] | 1.138%
41 | O=C(/C=C/c1ccc(Cl)c(Cl)c1)NCCCCCCN1CCCN(C(=O)Nc2ccc(Cl)c(C(F)(F)F)c2)CC1 [TCMDC-135935] | 84.32%
42 | COc1ccc(-c2ccc(S(=O)(=O)Nc3cc4c(cc3OC(C)C)CCNCC4)cc2)cc1 [TCMDC-141481] | 37.39%

Row | Structure (SMILES) | % Inhibition
43 | COc1ccc2nc3cc(Cl)ccc3c(NCCCCN)c2c1 [TCMDC-137526] | 92.71%
44 | O=S(=O)(c1ccc(OCc2ccc(Cl)cc2)cc1)c1cc2c(cc1OCc1ccccc1)CCN(CC1CC1)CC2 [TCMDC-134410] | 0.8378%
45 | CCN1CCc2nc3ccccc3c(C(=O)Nc3ccc(C#N)cc3)c2C1 [TCMDC-124513] | 54.17%
46 | COc1ccc(-c2nc3cccnc3n2CC(=O)Nc2cc(Cl)c(Cl)cc2Cl)c(OC)c1 [TCMDC-135101] | 5.638%
47 | Cc1nc2nc(N)nc(N)c2c(C)c1Cc1cccc(C(N)=O)c1 [TCMDC-137643] | 17.6%
48 | COCC(=O)N(Cc1ccccc1-c1cccc(CNCc2ccc3c(c2)OCO3)c1)C1CCN(Cc2ccccc2)CC1 [TCMDC-140535] | 7.259%
49 | CCOC(=O)CCCOc1cc(Cc2cnc(N)nc2N)cc(OC)c1OC [TCMDC-137356] | 44.1%
50 | Cc1ccc(-n2nc(C)c3c2NC(=O)CSC3c2ccsc2)cc1 (stereo not drawn) [TCMDC-124763] | 18.54%
51 | O=C(Nc1nc2cc(S(=O)(=O)NCCc3cccc(F)c3)ccc2n1CCCn1ccnc1)c1ccc(Cl)cc1 [TCMDC-141623] | -29.17%
52 | CN(C)CCOc1ccc(-c2cc(-c3ccncc3)c(-c3ccc(Cl)c(O)c3)o2)cc1 [TCMDC-141227] | 36.77%
53 | O=C(Nc1cccc(C(F)(F)F)c1)N1CCOC(CCN2CCC(c3ccccc3)CC2)(c2ccc(Cl)c(Cl)c2)C1 (stereo not drawn) [TCMDC-135345] | -74.75%
54 | COc1ccc2nccc(N(C)CC3(O)CCN(CCc4ccc5c(c4)NC(=O)CS5)CC3)c2n1 [TCMDC-141472] | 49.29%
55 | NC1CCN(Cc2cccc(-c3ccc(-c4nc5ccccc5[nH]4)s3)c2)C1.O=C(O)C(F)(F)F (stereo not drawn) [TCMDC-133869] | 26.1%
56 | Cc1cc(NCCCCCCN)nc(Nc2ccc(Cl)cc2)n1 [TCMDC-138191] | 54.5%
57 | CCCNC(=O)c1cncc(-c2cccc(CNC3Cc4ccccc4C3)c2)c1 [TCMDC-134220] | -28.4%
58 | CCCN(CCC)CCCNc1ccc(C(=O)Nc2ccc(C)c(F)c2)cc1[N+](=O)[O-] [TCMDC-125685] | 15.23%
59 | CN1CCC(NCc2ccc(-c3ccc(C(F)(F)F)cc3)cc2)CC1 [TCMDC-141094] | -30.31%
60 | Cc1ccc2c(NN=CC=Cc3ccccc3)cc(C)nc2c1 [TCMDC-142075] | -22.28%
61 | Nc1nc(N)c2c(Cl)c(N(Cc3ccccc3)Cc3ccccc3)ccc2n1 [TCMDC-137993] | -38.99%
62 | O=C(Nc1cccc(CN2CCCN(Cc3ccc(O)cc3)CC2)c1)c1cccc(C(F)(F)F)c1 [TCMDC-141836] | -28.76%
63 | COc1ccc(CNC(=O)c2cnc3c(O)cccc3c2Nc2cccc(NC(=O)c3ccc(F)cc3)c2)cc1.O=C(O)C(F)(F)F [TCMDC-139605] | 78.77%
